Inconclusive results are not listed. Entries that show only a call come without a potency. Activity calls are given as the source filed them. Unless noted, calls come from the whole dose curve; as a rule, active = well fitted curve in the direction sought with a large enough effect in the repeat runs; inconclusive = weak or mixed curves; inactive = no such curve, though single readings can be large; an effect the other way counts as inactive or inconclusive.
Experiments:
[1] = qHTS assay to identify small molecule antagonists of the estrogen related receptor (ERR) signaling pathway from Tox21 library - cell viability counter screen (AID 1224834); note: nearly all actives have a fitted effect of over 30% in size; note: potency is the fitted concentration of half-maximal effect
Procedure, shortened: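 Viability readout (CellTiter-Fluor fluorescence, 30 min at 37 C) multiplexed with the ERR assay; cells treated 17.5 h at 37 C with compounds delivered in DMSO.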

[2] = target: Luciferin 4-monooxygenase (Photinus pyralis) (UniProt P08659); assay: qHTS assay to identify small molecule inhibitors of firefly luciferase (AID 1224835); note: nearly all actives have a fitted effect of over 25% in size; note: potency is the fitted concentration of half-maximal effect
Chain of Luciferin 4-monooxygenase (Photinus pyralis) (P08659 whole entry, looked up): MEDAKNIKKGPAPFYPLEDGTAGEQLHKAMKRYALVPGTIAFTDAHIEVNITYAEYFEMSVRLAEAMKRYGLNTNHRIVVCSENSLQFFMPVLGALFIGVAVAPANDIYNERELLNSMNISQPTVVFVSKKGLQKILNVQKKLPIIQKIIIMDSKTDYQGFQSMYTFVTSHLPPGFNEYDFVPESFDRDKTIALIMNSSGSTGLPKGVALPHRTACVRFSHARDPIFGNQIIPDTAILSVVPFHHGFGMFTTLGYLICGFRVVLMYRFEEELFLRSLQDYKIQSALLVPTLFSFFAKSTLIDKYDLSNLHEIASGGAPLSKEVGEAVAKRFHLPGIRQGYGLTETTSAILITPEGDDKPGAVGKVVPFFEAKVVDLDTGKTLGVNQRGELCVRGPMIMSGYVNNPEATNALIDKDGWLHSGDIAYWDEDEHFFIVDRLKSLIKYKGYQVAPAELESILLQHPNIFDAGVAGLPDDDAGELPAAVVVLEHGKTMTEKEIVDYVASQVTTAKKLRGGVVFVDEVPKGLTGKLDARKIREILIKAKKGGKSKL
Procedure, shortened: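 Quantitative HTS format; KM concentrations of both substrates. Purified P. pyralis FLuc activity quantified from luminescence images.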

[3] = qHTS assay to identify small molecule agonists of the constitutive androstane receptor (CAR) signaling pathway - cell viability counter screen (AID 1224836); note: nearly all actives have a fitted effect of over 45% in size; note: potency is the fitted concentration of half-maximal effect
Procedure, shortened: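 HepG2 cells stably carrying hCAR and a CYP2B6-2.2kb reporter were plated 4 h, then given compounds at 15 concentrations plus PK11195 (final 0.75 uM). After 23 h at 37 C, viability was read by CellTiter-Fluor fluorescence.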

[4] = qHTS assay to identify small molecule antagonists of the constitutive androstane receptor (CAR) signaling pathway - cell viability counter screen (AID 1224837); note: nearly all actives have a fitted effect of over 45% in size; note: potency is the fitted concentration of half-maximal effect
Procedure, shortened: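 Fluorescence from CellTiter-Fluor served as the viability signal. Human hepatoma HepG2 cells stably bearing hCAR and CYP2B6-2.2kb received compound plus CITCO (50 nM final) for 23 hr.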

[5] = target: Nuclear receptor subfamily 1 group I member 3 (Homo sapiens) (UniProt Q14994); assay: qHTS assay to identify small molecule antagonists of the constitutive androstane receptor (CAR) signaling pathway (AID 1224838); note: nearly all actives have a fitted effect of over 40% in size; note: potency is the fitted concentration of half-maximal effect
Chain of Nuclear receptor subfamily 1 group I member 3 (Homo sapiens) (Q14994 whole entry, looked up): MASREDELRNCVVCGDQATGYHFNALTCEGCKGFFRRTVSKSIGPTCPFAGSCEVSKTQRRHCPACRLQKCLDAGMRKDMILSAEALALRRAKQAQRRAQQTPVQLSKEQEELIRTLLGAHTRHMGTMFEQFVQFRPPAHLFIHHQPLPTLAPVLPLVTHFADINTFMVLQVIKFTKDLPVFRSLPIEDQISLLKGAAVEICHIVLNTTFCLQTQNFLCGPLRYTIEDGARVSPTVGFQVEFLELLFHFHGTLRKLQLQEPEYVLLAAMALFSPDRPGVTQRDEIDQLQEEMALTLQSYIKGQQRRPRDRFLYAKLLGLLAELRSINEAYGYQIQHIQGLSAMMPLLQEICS
Procedure, shortened: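 Quantitative HTS in double-stable HepG2-CYP2B6-hCAR cells. After 4 h plating, cells get compound (15 concentrations) and CITCO at 50 nM final, incubate 24 h at 37 C, then ONE-Glo luminescence is read.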

[6] = target: Nuclear receptor subfamily 1 group I member 3 (Homo sapiens) (UniProt Q14994); assay: qHTS assay to identify small molecule agonists of the constitutive androstane receptor (CAR) signaling pathway (AID 1224839); note: nearly all actives have a fitted effect of over 15% in size; note: potency is the fitted concentration of half-maximal effect
Procedure, shortened: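 HepG2 cells stably expressing hCAR and a CYP2B6-2.2kb luciferase reporter were treated with compounds at 15 concentrations plus 0.75 uM PK11195 (final) for 24 h at 37 C; luminescence was read after ONE-Glo addition.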

[7] = qHTS assay to identify small molecule antagonists of the estrogen related receptor signaling pathway with the pleiotropic PPARgamma coactivator (PGC) from Tox21 10K library - cell viability counter screen (AID 1224840; active = well fitted cell-killing curve with a large enough effect in the repeat runs, not every such curve was filed as active; note: nearly all actives have a fitted effect of over 40% in size)
Procedure, shortened: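 Compounds in DMSO, alongside positive and negative controls, were pinned onto PGC/ERR cells (2,000 per well). Exposure lasted 17.5 hours at 37 C, followed by a 30-minute CellTiter-Fluor incubation and fluorescence reading.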

[8] = qHTS assay to identify small molecule agonists of the estrogen related receptor signaling pathway with the pleiotropic PPARgamma coactivator (PGC) (AID 1224823)
Procedure, shortened: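 Cell-based luciferase assay in the NTP-supplied PGC/ERR line, 2,000 cells/well; 18 h compound exposure at 37 C, luminescence after One-Glo.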

[9] = qHTS assay to identify small molecule antagonists of the estrogen related receptor signaling pathway with the pleiotropic PPARgamma coactivator (PGC) from Tox21 10K library (AID 1224841; call rule not given here; note: actives are mostly falling curves and most rising ones were filed inactive; nearly all actives have a fitted effect of over 50% in size; note: potency is the fitted concentration of half-maximal effect)
Procedure, shortened: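 Compound exposure ran 18 hours at 37 C in PGC/ERR cells (2,000/well) that had first rested 6 hours in a 37 C/5% CO2 incubator. Luciferase activity was then detected with One-Glo after a 30-minute room-temperature step.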

[10] = qHTS assay to identify small molecule agonists of the estrogen related receptor signaling pathway with the pleiotropic PPARgamma coactivator (PGC) from Tox21 10K library (AID 1224842); note: nearly all actives have a fitted effect of over 15% in size
Procedure, shortened: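 PGC/ERR reporter cells (NTP line) were seeded 2,000 per well, rested 6 h at 37 C/5% CO2, then pin-dosed with compounds in DMSO for 18 h at 37 C; luciferase read by One-Glo luminescence after 30 min at room temperature.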

Row | SMILES | Potency [1] | Potency [2] | Potency [3] | Potency [4] | Potency [5] | Potency [6] | Potency [7] | outcome [8] | Potency [9] | Potency [10]
1 | Nc1nnc(-c2ccc([N+](=O)[O-])o2)o1 | 48.6 µM (active) | inactive | 30.6 µM (active) | 48.6 µM (active) | – | – | – | – | – | –
2 | CCOC(C)=O | inactive | inactive | inactive | inactive | inactive | inactive | inactive | – | – | –
3 | Clc1cc(Cl)nc(Cl)n1 | inactive | inactive | inactive | inactive | inactive | inactive | inactive | – | – | –
4 | CCOC(=O)C1=C(C)NC(C)=C(C(=O)OC)C1c1cccc(Cl)c1Cl (centres undefined) | inactive | inactive | inactive | inactive | inactive | inactive | inactive | inactive | inactive | inactive
5 | CC(C)=CCC1C(=O)N(c2ccccc2)N(c2ccccc2)C1=O | inactive | inactive | inactive | inactive | inactive | inactive | inactive | – | – | –
6 | CCc1ccccc1 | inactive | inactive | inactive | inactive | inactive | inactive | inactive | – | – | –
7 | C=C(C)C(=O)OCCCCCCCCCCCCC | inactive | inactive | inactive | inactive | inactive | inactive | inactive | – | – | –
8 | CCCC(=O)C(=O)O | inactive | inactive | inactive | inactive | inactive | inactive | inactive | – | – | –
9 | CN(C)CCN1C(=O)c2ccccc2N(C)c2ccccc21 | inactive | inactive | inactive | inactive | inactive | 26.6 µM (active) | inactive | – | – | –
10 | CCCCCCCC/C=C\CCCCCCCCCCCC(=O)O | inactive | inactive | inactive | inactive | inactive | inactive | inactive | – | – | –
11 | CN(C)CCC=C1c2ccccc2C=Cc2ccccc21 | – | inactive | inactive | – | inactive | inactive | inactive | inactive | inactive | inactive
12 | CC(C)(C)C(=O)C(=O)O | inactive | inactive | inactive | inactive | inactive | inactive | inactive | – | – | –
13 | Cc1[nH]cnc1CN1CCc2c(c3ccccc3n2C)C1=O | inactive | inactive | inactive | inactive | inactive | inactive | inactive | – | – | inactive
14 | C[C@@]12CCC[C@H]1[C@@H]1CC[C@H]3C[C@@H](O)CC[C@]3(C)[C@H]1CC2 | inactive | inactive | inactive | inactive | inactive | inactive | inactive | – | inactive | inactive
15 | CC(=O)Nc1ccc(C)cc1C | inactive | inactive | inactive | inactive | inactive | inactive | inactive | – | – | inactive
16 | COc1ccc(OC(=O)N(CC(=O)O)Cc2ccc(OCCc3nc(-c4ccccc4)oc3C)cc2)cc1 | inactive | inactive | inactive | inactive | inactive | inactive | inactive | – | inactive | inactive
17 | CCN(CC)CCNC(=O)COc1ccc(OC)cc1 | inactive | inactive | inactive | inactive | inactive | – | inactive | – | – | –
18 | CC(=O)c1cc2ccccc2s1 | inactive | inactive | inactive | inactive | inactive | – | inactive | – | – | –
19 | c1csc(SSc2cccs2)c1 | 54.5 µM (active) | 22.4 µM (active) | 54.5 µM (active) | 48.6 µM (active) | 43.3 µM (active) | inactive | – | – | – | inactive
20 | C=C(C)C(=O)OCCOCCOC(=O)C(=C)C | inactive | inactive | inactive | inactive | inactive | inactive | inactive | – | inactive | inactive
21 | CCCCCCNC(=O)n1cc(F)c(=O)[nH]c1=O | inactive | inactive | inactive | inactive | 2.11 µM (active) | inactive | inactive | – | inactive | inactive
22 | CCCCCC#CC(=O)OC | inactive | inactive | inactive | inactive | inactive | inactive | inactive | – | inactive | inactive
23 | CN1CCCN=C1COC(=O)C(O)(c1ccccc1)C1CCCCC1 (centres undefined) | inactive | inactive | inactive | inactive | inactive | inactive | inactive | – | – | inactive
24 | CC(C)(C)CC(=O)OCC(=O)[C@@]1(O)CC[C@H]2[C@@H]3CCC4=CC(=O)C=C[C@]4(C)[C@H]3[C@@H](O)C[C@@]21C | 26.6 µM (active) | inactive | inactive | inactive | inactive | inactive | inactive | – | 23.7 µM (active) | inactive
25 | O=C(O)c1ccc(OCCCOc2ccc(C(=O)O)cc2)cc1 | inactive | inactive | inactive | inactive | inactive | inactive | inactive | – | – | inactive
26 | CC(=O)OCC(=O)NCCCOc1cccc(CN2CCCCC2)c1 | inactive | inactive | inactive | inactive | inactive | inactive | inactive | – | inactive | inactive

Source: PubChem BioAssay (Tox21)
